system: RIPK2; conditions: concentration: 1 μM, replicates: in singlicate; n = 1
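Also: KINOMEscan kinase panel screen.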

Structure (SMILES) | %Inh
Cl.O=S(=O)(c1cccc(F)c1)c1ccc(Nc2ncnc3cc(Br)sc23)cc1Cl [GSK306886] | 42%
O=C(NCCCN1CCCC1=O)c1cnc(NCc2cc(Cl)ccc2Cl)nc1NC1CCNCC1 | 0%
Cl.Cn1ccc(-c2cccc(Nc3ccnc4cc(-c5nccs5)ccc34)c2)n1 [GW525701] | 16%
CC(C)(C)OC(=O)NC1CCCN(c2cc(-c3ccc4c(N)n[nH]c4c3)nc(N)n2)C1 (stereo not drawn) [GSK2286096] | 8%
Cn1ccc2ncnc(Nc3ccc(Oc4cccc(Cl)c4)c(Cl)c3)c21 | 47%
O=C(Nc1ccccc1)Nc1ccc(Oc2ccc3nccn3n2)cc1 | 88%
CSc1nn2c(=O)cc(N3CCOCC3)nc2n1Cc1cccc(Cl)c1Cl [GSK2347225] | 20%
COC(=O)c1cccc(NC(=O)NCCNc2ccnc(Nc3ccc(F)cc3)n2)c1 [GSK1379883] | 0%
CCn1c(-c2ccncc2)nc2cnccc21 [SB-735216] | 15%
Fc1cccc(COc2ccc(Nc3ncnc4cc[nH]c34)cc2Cl)c1 | 25%
O=C(Nc1n[nH]c2nc(-c3ccco3)c(Br)cc12)c1ccc(CN2CCCC2)cc1.O=C(O)[C@H](O)[C@@H](O)C(=O)O [SB-742352] | 47%
CCC(CC)(CC)n1cnc2c(N)ncnc21 [SKF-97620] | 1%
O=C(CCO)NCCn1ccc2ncnc(Nc3ccc(Oc4cccc(C(F)(F)F)c4)c(Cl)c3)c21 | 7%
OCCOCCn1ccc2ncnc(Nc3ccc(Oc4cccc(Cl)c4)c(Cl)c3)c21 | 48%
Clc1cccc(-c2nc(Nc3ccncc3)c3ccccc3n2)c1 [GW873004] | 10%
COc1ccc(NC(=O)c2ccc(-c3cc(-c4nnc(C)o4)ccc3C)cc2)cc1 [GW595885] | 0%
O=C(Nc1ccccc1F)NC1CCN(c2ccnc(Nc3ccc(F)cc3)n2)C1 (stereo not drawn) [GSK1379722] | 0%
Nc1nc(-c2ccc3c(N)n[nH]c3c2)cc(N2CCCCC2)n1 [GSK2228768] | 0%

Structure (SMILES) | %Inh
CN1CCC(n2cnc(-c3ccc(F)cc3)c2-c2ccnc(NC3CCNCC3)n2)CC1 [SB-229482] | 0%
Clc1cc(Nc2ncnc3cc[nH]c23)ccc1OCc1ccccn1 | 27%
COc1cc2c(Nc3cccc(NC(=O)c4ccccc4)c3)ncnc2cc1OCCCN1CCOCC1 [GSK223810] | 31%
CCc1nc(-c2cccc(N(C)S(=O)(=O)c3ccccc3)c2)c(-c2ccnc(Nc3ccc(N4CCN(C(C)=O)CC4)nc3)n2)s1 [GSK1645895] | 90%
Cc1ccc(O)cc1Nc1cc(C(F)(F)F)nc2ccc(-c3ccncc3)cc12 [GW630823] | 17%
c1ccc(-c2ccc3c(-c4ccnc(Nc5ccc6c(c5)OCCO6)n4)cnn3n2)cc1 [GW818941] | 9%
CSc1ccc(NC2=C(c3ccccc3Cl)C(=O)NC2=O)cc1 [SB-342411] | 32%
CS(=O)(=O)CCNCc1ccc(-c2ccc3ncnc(Nc4ccc(OCc5ccccc5)c(Cl)c4)c3c2)o1.Cl [GW574783] | 79%
COc1cc2ncnc(Nc3ccc(OCc4ccccc4Br)c(Cl)c3)c2cc1OC.Cl [GI261590] | 86%
CC(C)N1CCC(n2cnc(-c3ccc(F)cc3)c2-c2ccnc(N)n2)CC1 [SB-223132] | 48%
Cn1cc(-c2ccc3c(c2)CCN3C(=O)Cc2cccc(C(F)(F)F)c2)c2c(N)ncnc21 [GSK2606414] | 1%
COc1ccc(Nc2nccc(N3CCC(NC(=O)c4cccc(NC(C)=O)c4)C3)n2)cc1 (stereo not drawn) [GSK1379732] | 7%
Nc1nc(-c2ccc3c(N)n[nH]c3c2)cc(N2CCC[C@@H](C(=O)Nc3ccccc3)C2)n1.O=C(O)C(F)(F)F.O=C(O)C(F)(F)F [GSK2288359] | 5%
CN1c2ccc(-c3ccc(C(=O)NCCO)cc3)cc2-c2[nH]ncc2S1(=O)=O | 13%
N#Cc1ccc(Oc2ccc(Nc3ncnc4cc[nH]c34)cc2Cl)cc1 | 26%
Cl.c1ccc(Cn2ncc3cc(Nc4ncnc5ccccc45)ccc32)cc1 [GW273749] | 74%
Nc1nccc2scc(-c3ccc4c(c3)CCN4C(=O)Cc3cc(F)ccc3F)c12 [GSK2587663] | 3%
Nc1nc(-c2cccnc2)c(-c2ccnc3ccccc23)s1 [GW684083] | 10%

system: RIPK4; conditions: concentration: 1 μM, replicates: in singlicate; n = 1

Structure (SMILES) | %Inh
Cl.O=S(=O)(c1cccc(F)c1)c1ccc(Nc2ncnc3cc(Br)sc23)cc1Cl [GSK306886] | 0%
O=C(NCCCN1CCCC1=O)c1cnc(NCc2cc(Cl)ccc2Cl)nc1NC1CCNCC1 | 0%
Cl.Cn1ccc(-c2cccc(Nc3ccnc4cc(-c5nccs5)ccc34)c2)n1 [GW525701] | 23%
CC(C)(C)OC(=O)NC1CCCN(c2cc(-c3ccc4c(N)n[nH]c4c3)nc(N)n2)C1 (stereo not drawn) [GSK2286096] | 14%
Cn1ccc2ncnc(Nc3ccc(Oc4cccc(Cl)c4)c(Cl)c3)c21 | 0%
O=C(Nc1ccccc1)Nc1ccc(Oc2ccc3nccn3n2)cc1 | 0%
CSc1nn2c(=O)cc(N3CCOCC3)nc2n1Cc1cccc(Cl)c1Cl [GSK2347225] | 7%
COC(=O)c1cccc(NC(=O)NCCNc2ccnc(Nc3ccc(F)cc3)n2)c1 [GSK1379883] | 2%
CCn1c(-c2ccncc2)nc2cnccc21 [SB-735216] | 10%
Fc1cccc(COc2ccc(Nc3ncnc4cc[nH]c34)cc2Cl)c1 | 16%
O=C(Nc1n[nH]c2nc(-c3ccco3)c(Br)cc12)c1ccc(CN2CCCC2)cc1.O=C(O)[C@H](O)[C@@H](O)C(=O)O [SB-742352] | 0%
CCC(CC)(CC)n1cnc2c(N)ncnc21 [SKF-97620] | 41%
O=C(CCO)NCCn1ccc2ncnc(Nc3ccc(Oc4cccc(C(F)(F)F)c4)c(Cl)c3)c21 | 0%
OCCOCCn1ccc2ncnc(Nc3ccc(Oc4cccc(Cl)c4)c(Cl)c3)c21 | 0%
Clc1cccc(-c2nc(Nc3ccncc3)c3ccccc3n2)c1 [GW873004] | 0%
COc1ccc(NC(=O)c2ccc(-c3cc(-c4nnc(C)o4)ccc3C)cc2)cc1 [GW595885] | 9%
O=C(Nc1ccccc1F)NC1CCN(c2ccnc(Nc3ccc(F)cc3)n2)C1 (stereo not drawn) [GSK1379722] | 98.7%
Nc1nc(-c2ccc3c(N)n[nH]c3c2)cc(N2CCCCC2)n1 [GSK2228768] | 7%

Structure (SMILES) | %Inh
CN1CCC(n2cnc(-c3ccc(F)cc3)c2-c2ccnc(NC3CCNCC3)n2)CC1 [SB-229482] | 45%
Clc1cc(Nc2ncnc3cc[nH]c23)ccc1OCc1ccccn1 | 23%
COc1cc2c(Nc3cccc(NC(=O)c4ccccc4)c3)ncnc2cc1OCCCN1CCOCC1 [GSK223810] | 0%
CCc1nc(-c2cccc(N(C)S(=O)(=O)c3ccccc3)c2)c(-c2ccnc(Nc3ccc(N4CCN(C(C)=O)CC4)nc3)n2)s1 [GSK1645895] | 18%
Cc1ccc(O)cc1Nc1cc(C(F)(F)F)nc2ccc(-c3ccncc3)cc12 [GW630823] | 0%
c1ccc(-c2ccc3c(-c4ccnc(Nc5ccc6c(c5)OCCO6)n4)cnn3n2)cc1 [GW818941] | 0%
CSc1ccc(NC2=C(c3ccccc3Cl)C(=O)NC2=O)cc1 [SB-342411] | 6%
CS(=O)(=O)CCNCc1ccc(-c2ccc3ncnc(Nc4ccc(OCc5ccccc5)c(Cl)c4)c3c2)o1.Cl [GW574783] | 0%
COc1cc2ncnc(Nc3ccc(OCc4ccccc4Br)c(Cl)c3)c2cc1OC.Cl [GI261590] | 7%
CC(C)N1CCC(n2cnc(-c3ccc(F)cc3)c2-c2ccnc(N)n2)CC1 [SB-223132] | 0%
Cn1cc(-c2ccc3c(c2)CCN3C(=O)Cc2cccc(C(F)(F)F)c2)c2c(N)ncnc21 [GSK2606414] | 3%
COc1ccc(Nc2nccc(N3CCC(NC(=O)c4cccc(NC(C)=O)c4)C3)n2)cc1 (stereo not drawn) [GSK1379732] | 0%
Nc1nc(-c2ccc3c(N)n[nH]c3c2)cc(N2CCC[C@@H](C(=O)Nc3ccccc3)C2)n1.O=C(O)C(F)(F)F.O=C(O)C(F)(F)F [GSK2288359] | 13%
CN1c2ccc(-c3ccc(C(=O)NCCO)cc3)cc2-c2[nH]ncc2S1(=O)=O | 0%
N#Cc1ccc(Oc2ccc(Nc3ncnc4cc[nH]c34)cc2Cl)cc1 | 0%
Cl.c1ccc(Cn2ncc3cc(Nc4ncnc5ccccc45)ccc32)cc1 [GW273749] | 8%
Nc1nccc2scc(-c3ccc4c(c3)CCN4C(=O)Cc3cc(F)ccc3F)c12 [GSK2587663] | 0%
Nc1nc(-c2cccnc2)c(-c2ccnc3ccccc23)s1 [GW684083] | 0%

From paper PMC5540273 (PLoS ONE, 2017)
